# PNC assembly inh = blocks assembly of the perinucleolar compartment | PC3M PTB-GFP, PNC prevalence imaging, 16 h; hits give low values | activity change (PNC), negative = inhibition, % at 10 µM | 3.1% of 140,000 active | AID 2417;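 active means readout at or below -70, meaning at least 70% loss of cells showing the perinucleolar compartment, a nuclear body marking cancer cells; inconclusive means readout between -30 and a set limit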;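 further: plate controls were DMSO wells for no effect and camptothecin positive control wells for full effect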
#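 Read-out is percentage of cells bearing a perinucleolar compartment, from automated 20x imaging of fixed, Hoechst-stained PC3M PTB-GFP cells. Cells were seeded 4 h, then exposed 16 h to compound (23 nl of library stock) in duplicate plates.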
# HPGD block = blocks human HPGD enzyme activity; purified HPGD, NADH fluorescence kinetic, PGE2 substrate; Potency, µM, for the others: top-dose activity change, negative = inhibition, actives largely listed as inhibitors; 4.3% of 150,000 active; active means well fitted inhibition curve with a large enough effect, not every such curve was filed as active; inconclusive means small, poorly fitted or top-dose-only effect, or another doubt; inactive means no such curve, though single readings can be large or run the other way; further: potency means the concentration at half of the fitted maximal effect; on the % scale 0 is the no-effect control and ±100 the full control effect
# Target sequence (P15428 whole entry, looked up): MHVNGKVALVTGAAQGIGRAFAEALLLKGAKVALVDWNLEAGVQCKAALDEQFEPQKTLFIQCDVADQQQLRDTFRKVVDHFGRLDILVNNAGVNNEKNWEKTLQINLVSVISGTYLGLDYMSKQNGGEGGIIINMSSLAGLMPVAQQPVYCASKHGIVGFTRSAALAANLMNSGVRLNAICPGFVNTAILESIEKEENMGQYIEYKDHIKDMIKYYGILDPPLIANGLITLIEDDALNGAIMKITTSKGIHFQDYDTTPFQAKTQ
#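 NADH formation kinetics: reaction with 30 uM PGE2 and 1 mM NAD+ (final), 20 nM enzyme, Tris-HCl pH 8 with Tween 20, after 15 min compound preincubation at room temperature. Fluorescence change, last versus first of five reads.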
# ALDH1A1 block = blocks purified human ALDH1A1 activity | P00352 | Potency, µM (highest dose often 75.3 µM), without a hit: at the top dose activity, negative = inhibition, most hits filed as inhibitors | AID 1030 | 7.3% of 220,000 active | Purified ALDH1A1, NADH fluorescence, propionaldehyde substrate; active means well fitted inhibition curve with a large enough effect, not every such curve was filed as active; inconclusive means small, poorly fitted or top-dose-only effect, or another doubt; inactive means no such curve, though single readings can be large or run the other way;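 further: potency means the concentration at half of the fitted maximal effect; plate controls were no enzyme wells and a reference inhibitor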
# Target sequence (P00352 whole entry, looked up): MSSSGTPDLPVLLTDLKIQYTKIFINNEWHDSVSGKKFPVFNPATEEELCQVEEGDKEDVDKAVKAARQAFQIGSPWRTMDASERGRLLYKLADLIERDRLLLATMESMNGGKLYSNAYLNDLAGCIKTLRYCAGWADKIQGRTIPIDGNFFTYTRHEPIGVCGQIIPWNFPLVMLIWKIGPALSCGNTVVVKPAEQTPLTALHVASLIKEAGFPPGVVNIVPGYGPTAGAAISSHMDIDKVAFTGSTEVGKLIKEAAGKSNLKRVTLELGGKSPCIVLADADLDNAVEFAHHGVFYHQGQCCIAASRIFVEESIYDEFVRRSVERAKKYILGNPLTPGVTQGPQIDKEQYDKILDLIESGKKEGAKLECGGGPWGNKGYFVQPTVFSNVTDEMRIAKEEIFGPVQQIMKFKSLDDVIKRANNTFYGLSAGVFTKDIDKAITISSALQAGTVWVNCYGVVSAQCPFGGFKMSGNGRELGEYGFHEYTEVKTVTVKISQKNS
# HttQ103 aggreg = mutant huntingtin aggregation inhibition | Potency, µM (highest dose often 46.1 µM), for the others: at the top dose activity change, negative = inhibition, actives largely listed as inhibitors | AID 1688 | PC12 HttQ103-GFP aggregates, Acumen cytometry, 40 h | 1.1% of 220,000 active; further: potency means the concentration at half of the fitted maximal effect; on the % scale 0 is the no-effect control and ±100 the full control effect; nearly all actives have a fitted effect of over 60% in size
#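 Multiplexed with ATP-based cell death, this channel scores GFP aggregates in PC12 cells expressing inducible HTTex1-Q103-GFP. Induction used 100 nM tebufenozide; compounds were tested in concentration series.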
# CBFb-RUNX1 inh = blocks binding between human CBF-beta and RUNX1; Q01196+Q13951; AlphaScreen CBFb-His/RUNX1-biotin binding, biochemical; Potency, µM (top dose mostly 59.8 µM), for the others: at the top dose activity, negative = inhibition, hits mostly inhibitors; 230,000 tested, under 10 active; AID 1477; further: % of control where 0% means no effect
#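 Interaction loss through any mechanism counts as activity. Pre-formed complex of His-CBF-beta and biotin-RUNX1 (30 nM apiece) is incubated with compound 15 min, then with 50 ng nickel and 50 ng streptavidin beads for 90 min before AlphaScreen detection.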
# HTT cytoprotect = cytoprotection in Huntington HTT-Q103 PC12 cell model. PC12 HTT-Q103 induced, cytoprotection, ATP luminescence, 40 h. Potency, µM (top dose mostly 56.4 µM), for the others: cytoprotection (ATP increase), most hits filed as activators. 0.14% of 230,000 active. AID 1471; further: potency means the concentration at half of the fitted maximal effect; % of control where 0% means no effect; nearly all actives have a fitted effect of over 45% in size
#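 Quantitative HTS on tebufenozide-induced (100 nM) PC12 cells expressing HTTQ103 exon 1–GFP; compounds tested as a concentration series; survival measured via cellular ATP.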
# An asterisk follows results filed as active; ? = inconclusive; nt = no result given; [ ] = dose if it differs, or a comment. In the library only some 11% were active in any assay of this set; here they are far more common. Unless noted, the call rests on the fitted dose curve; in most records, active means well fitted curve in the direction sought with a large enough effect; inconclusive means small, poorly fitted or top-dose-only effect, or another doubt; inactive means no such curve, though single readings can be large; an effect the other way counts as inactive or inconclusive.
SMILES,PNC assembly inh,HPGD block,ALDH1A1 block,HttQ103 aggreg,CBFb-RUNX1 inh,HTT cytoprotect
O=[N+]([O-])c1cccc(N/N=C/c2cc([N+](=O)[O-])ccc2O)c1,nt,nt,3.0%,-25.7%,-11.6%,-25.7%
CN(C)S(=O)(=O)Nc1ccc2c(c1)OCO2,0.2,?,1.5%,8.1%,0.6%,-4.8%[10 µM]
CCC(/C=C1\Sc2ccc(OC)cc2N1CC)=C\c1sc2ccc(OC)cc2[n+]1CCCS(=O)(=O)[O-],nt,nt,1.26µM*,?,-16.8%,-17.0%
CS(=O)(=O)Nc1cccc(-c2nc(NCc3cccnc3)c3ccccc3n2)c1,nt,-15.1%,7.5%,nt,nt,-17.4%
CCN(CC)S(=O)(=O)c1ccc(NC(=S)NC(=O)CC(C)C)cc1,-83.0*,-14.8%,-12.7%,-12.5%,4.7%,nt
S=c1[nH]nc(-c2ccncc2)n1/N=C/C=C/c1ccco1,nt,nt,?,?,4.1%,-28.0%
CCCCNC(=O)c1onc(CSc2cc(C)ccc2C)c1C(=O)O,23.4,-19.7%,4.2%,3.0%,4.1%,-20.9%
COc1ccc(Cl)cc1-n1c(N)c(C(N)=O)sc1=S,3.3,28.2µM*,?,-17.5%,-3.1%,-6.3%[0.074 µM]
CCSc1nnc(NC(=O)C(C)C)s1,-23.8,-16.7%,-4.9%,-15.7%,-4.1%,-17.2%
CCOC(=O)C1CCN(C(=O)c2cc(C(C)(C)C)nn2Cc2ccccc2)CC1,nt,nt,nt,14.5%[9.22 µM],4.7%,15.0%[10 µM]
N#Cc1cc(-c2ccccc2)cnc1Cl,20.9,-15.1%,3.55µM*,19.1%,4.5%,-15.8%[10 µM]
Cn1c(=O)[nH]c(=O)c2c1nc(N1CCCCCC1)n2Cc1cccc2ccccc12,-20.1,-18.5%,?,?,2.0%,3.5%
Cc1ccc(CNC(=O)CS(=O)Cc2nc(-c3cccs3)oc2C)cc1 (stereo not drawn),-18.2,28.2µM*,?,6.8%,-10.6%,-32.4%
COc1oc(=O)c2cc(N)ccc2c1Cl,nt,nt,nt,nt,5.0%,nt
COc1ccc(C2CC(=O)Oc3c(C(CCN4CCOCC4)c4ccc5c(c4)OCO5)c(OC)cc(OC)c32)cc1 (stereo not drawn),nt,nt,nt,nt,-21.3%,nt
CN(C)c1ccc(/C=N/NC(=O)C(O)(c2ccccc2)c2ccccc2)o1,?,?,-7.8%,?,-2.8%,5.7%[10 µM]
Cc1ccccc1C1C(C#N)=C2N=C(N)c3c(sc4c3CCCCC4)N2C2=C1C(=O)CC(C)(C)C2 (stereo not drawn),86.7,-5.1%,7.08µM*,0.3%,?,-32.9%
O=C(CSC1=NC(=O)C(c2ccccc2)C(=O)N1)Nc1ccccc1[N+](=O)[O-] (stereo not drawn),nt,nt,?,32.7%,-21.9%,-13.1%
O=C(NCc1nnc(SCC(=O)N2CCC(Cc3ccccc3)CC2)o1)c1ccccc1F,-27.2,-8.6%,8.91µM*,-13.2%,14.4%,-10.7%
COc1ccc(C2CC(=O)N(C)c3ccccc3S2)cc1OC (stereo not drawn),nt,nt,10.1%,-14.6%,-1.6%,-83.8%
CCN1C(=O)/C(=C2\SC(=S)N(NC(=O)c3ccccc3O)C2=O)c2ccccc21,nt,nt,nt,23.8%[9.22 µM],-11.7%,20.9%[10 µM]
COC(=O)c1sc(N)c(C(=O)OC)c1COC(=O)C1CC(=O)N(Cc2ccco2)C1 (stereo not drawn),24.2,?,?,?,1.1%,-10.1%[10 µM]
CCCCn1c(-c2csc3c2CCCC3)n[nH]c1=S,-4.4,15.8µM*,?,10.2%,1.4%,-1.4%
COc1cc(-c2c(C#N)c(N)nc3c2CCCC3)cc(OC)c1OC,-100.0*,-19.0%,-2.4%,5.6%,-1.4%,-18.4%[10 µM]
COc1ccc(S(=O)(=O)N(C)C)cc1NCC(=O)Nc1ccc(Br)cc1F,0.0,-13.7%,11.2µM*,-14.1%,-2.8%,0.5%[10 µM]
SMILES,PNC assembly inh,HPGD block,ALDH1A1 block,HttQ103 aggreg,CBFb-RUNX1 inh,HTT cytoprotect
COc1cc(/C=C2/C(=O)N(c3ccc([N+](=O)[O-])cc3)N=C2N2CCOCC2)ccc1O,nt,nt,?,9.1%[9.22 µM],-2.6%,16.1%[10 µM]
O=C(N/N=C\c1cc(Br)cs1)C1COc2ccccc2O1 (stereo not drawn),-27.5,-8.3%,20µM*,-8.7%,-2.5%,5.1%
CC1CCCCN1C(=O)CSc1nnc(-c2cccnc2)n1C1CCCCC1 (stereo not drawn),35.6,25.1µM*,-0.6%,29.3%,7.2%,-9.5%
NC(=S)N/N=C/c1coc2ccc(Br)cc2c1=O,nt,nt,nt,?,-4.6%,8.6%[10 µM]
COc1ccc(NS(=O)(=O)c2cc(-c3nnnn3C)ccc2OC)cc1,25.5,-6.0%,0.794µM*,12.9%,3.8%,-3.8%
CCOc1cccc(N2C(=O)CC(NNC(=O)c3ccc(Br)o3)C2=O)c1 (stereo not drawn),nt,nt,11.2µM*,14.2%[9.22 µM],-3.2%,-6.8%[10 µM]
CC(=O)N[C@@H](CC(=O)O)C(=O)O,nt,-5.8%,-4.0%[20.9 µM],nt,8.9%[21.7 µM],?
COc1ccc(NC(=O)CSC2CC(=O)N(c3ccc4c(c3)OCCO4)C2=O)cc1 (stereo not drawn),41.7,1.7%,14.1µM*,7.5%,2.1%,-9.4%
COc1ccc(S(=O)(=O)NCCc2nnc3ccc(SCC(=O)Nc4nc(C)cs4)nn23)cc1,?,-6.2%,?,9.6%,-3.9%,33.9%[10 µM]
O=C(NCc1ccccn1)C(=O)Nc1cccc2ccccc12,nt,nt,-12.0%,2.9%,2.7%,-14.7%
Cc1ccc(NCc2nnc(SCC(=O)c3ccccc3)o2)c(C)c1,-16.1,-4.5%,-2.7%,-16.4%,-8.4%,-7.7%
CCCC(OC(=O)CN1C(=O)COc2ccccc21)C(=O)NC1CCCC1 (stereo not drawn),194.1,28.2µM*,6.9%,6.3%,3.8%,11.8%[10 µM]
CCC/C(=N/NC(=O)c1cccc(Cl)c1)c1ccccc1,17.4,-13.0%,?,22.6%,5.6%,31.0%[0.074 µM]
COc1ccccc1NC(=O)CN1CC(=O)Nc2ccccc21,nt,nt,3.55µM*,9.8%,5.6%,-15.4%
COCCNC(=O)C(c1ccncc1)N(Cc1ccccc1)C(=O)Cn1nnc2ccccc21 (stereo not drawn),nt,nt,-3.1%,4.2%,-3.6%,-25.2%
O=C(O)Cc1cc(Cl)ccc1O,nt,-6.5%,4.6%[13.5 µM],nt,nt,-6.8%[10 µM]
CC(=O)NCCNc1nc(-c2ccccc2C)nc2ccccc12,nt,nt,?,nt,nt,-32.5%
CC1(C)CC(NC(=O)C23CCC(C)(/C(=N/O)C2)C3(C)C)CC(C)(C)N1 (stereo not drawn),-118.3*,-8.7%,1.0%,18.4%,3.7%,2.9%
Clc1ccccc1-c1ccc2ncnc(NCCN3CCOCC3)c2c1,nt,nt,-6.5%,nt,nt,-10.7%
O=C1CC(Cc2ccccc2)C(=O)N1CCCn1ccnc1 (stereo not drawn),?,0.5%,15.8µM*,-6.2%,4.2%,21.2%[10 µM]
O=C1S/C(=C/c2ccc(N3CCOCC3)o2)C(=O)N1Cc1ccc(F)cc1,35.9,-7.5%,2.24µM*,13.3%,-0.4%,-40.4%
